Measured values taken from the supplement of paper PMC11628255, “Interference of metal ions on the bioluminescent signal of firefly, Renilla, and NanoLuc luciferases in high-throughput screening assays” (Frontiers in Chemistry, 2024).
± gives the standard deviation of the averaged measurements.

System: Renilla luciferase (RLuc)
Assay: residual bioluminescent signal relative to negative control without GSH; higher = less interference (more residual luciferase signal)
Conditions: screening conditions buffer
Description: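 Selected metal salts at 3-4 concentrations tested on purified FLuc, NLuc or RLuc in screening buffer with 0, 0.2 or 2 mM glutathione added; 10 min enzyme pre-incubation at RT, luminescence 10 min after substrate. Signal normalised to negative control without GSH (% N_VALUE); triplicate wells.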

[1] = metal salt concentration 0.2 mM, glutathione 0 mM
[2] = metal salt concentration 0.2 mM, glutathione 0.2 mM
[3] = metal salt concentration 0.2 mM, glutathione 2 mM
[4] = metal salt concentration 1 mM, glutathione 0 mM
[5] = metal salt concentration 1 mM, glutathione 0.2 mM
[6] = metal salt concentration 1 mM, glutathione 2 mM

SMILES: O=[N+]([O-])[O-].[Ag+] [silver nitrate]
- residual bioluminescent signal (metal salt concentration 0.002 mM, glutathione 0 mM): 116 ± 9.8%
- residual bioluminescent signal (metal salt concentration 0.002 mM, glutathione 0.2 mM): 109 ± 15%
- residual bioluminescent signal (metal salt concentration 0.002 mM, glutathione 2 mM): 165 ± 28%
- residual bioluminescent signal (metal salt concentration 0.0684 mM, glutathione 0 mM): 49.2 ± 15%
- residual bioluminescent signal (metal salt concentration 0.0684 mM, glutathione 0.2 mM): 115 ± 7.6%
- residual bioluminescent signal (metal salt concentration 0.0684 mM, glutathione 2 mM): 160 ± 13%
- residual bioluminescent signal [1]: 5.26 ± 2.6%
- residual bioluminescent signal [2]: 119 ± 16%
- residual bioluminescent signal [3]: 174 ± 13%
- residual bioluminescent signal [4]: 2.52 ± 2%
- residual bioluminescent signal [5]: 102 ± 13%
- residual bioluminescent signal [6]: 171 ± 12%

SMILES: O=[N+]([O-])[O-].O=[N+]([O-])[O-].[Cu+2] [copper(II) nitrate]
- residual bioluminescent signal (metal salt concentration 0.1 mM, glutathione 0 mM): 90.5 ± 7.6%
- residual bioluminescent signal (metal salt concentration 0.1 mM, glutathione 0.2 mM): 101 ± 3.8%
- residual bioluminescent signal (metal salt concentration 0.1 mM, glutathione 2 mM): 115 ± 12%
- residual bioluminescent signal (metal salt concentration 0.132 mM, glutathione 0 mM): 79.1 ± 10%
- residual bioluminescent signal (metal salt concentration 0.132 mM, glutathione 0.2 mM): 88.3 ± 16%
- residual bioluminescent signal (metal salt concentration 0.132 mM, glutathione 2 mM): 135 ± 20%
- residual bioluminescent signal [1]: 107 ± 14%
- residual bioluminescent signal [2]: 98.8 ± 24%
- residual bioluminescent signal [3]: 120 ± 19%
- residual bioluminescent signal [4]: 2.29 ± 2.2%
- residual bioluminescent signal [5]: 27.7 ± 5.2%
- residual bioluminescent signal [6]: 122 ± 20%

SMILES: O=[N+]([O-])[O-].O=[N+]([O-])[O-].[Zn+2] [zinc nitrate]
- residual bioluminescent signal [4]: 112 ± 18%
- residual bioluminescent signal [5]: 116 ± 25%
- residual bioluminescent signal [6]: 158 ± 11%
- residual bioluminescent signal (metal salt concentration 2.5 mM, glutathione 0 mM): 104 ± 9.8%
- residual bioluminescent signal (metal salt concentration 2.5 mM, glutathione 0.2 mM): 110 ± 13%
- residual bioluminescent signal (metal salt concentration 2.5 mM, glutathione 2 mM): 110 ± 6.2%
- residual bioluminescent signal (metal salt concentration 4.13 mM, glutathione 0 mM): 89.4 ± 5%
- residual bioluminescent signal (metal salt concentration 4.13 mM, glutathione 0.2 mM): 96.3 ± 13%
- residual bioluminescent signal (metal salt concentration 4.13 mM, glutathione 2 mM): 46.9 ± 19%
- residual bioluminescent signal (metal salt concentration 10 mM, glutathione 0 mM): 2.06 ± 0.69%
- residual bioluminescent signal (metal salt concentration 10 mM, glutathione 0.2 mM): 4.57 ± 0.79%
- residual bioluminescent signal (metal salt concentration 10 mM, glutathione 2 mM): 2.74 ± 2.1%
